Laboratory results published in PubChem BioAssay (NCATS).
Results filed as inconclusive are left out. Entries that show only a call come without a potency. Unmarked numbers belong to inactive results. The source made the active and inactive calls. The call rests on the fitted dose curve; in most records, active means well fitted curve in the direction sought with a large enough effect; inconclusive means small, poorly fitted or top-dose-only effect, or another doubt; inactive means no such curve, though single readings can be large; an effect the other way counts as inactive or inconclusive. Numbered stars: 1 amine (or outer) side, 2 acyl side, 3 side chain; on linkers, the order of the positions; unused ones are H or OH. Square brackets hold non-standard residues; d marks the D form. Peptide text beside a SMILES is read from it. X10 = O=C(C(CC(O)CO)O[*:1])[*:2]; NMeV = CN[CH](C(=O)O)C(C)C; NMeA = CN[CH](C)C(=O)O; βAla = NCCC(=O)O

How the values were obtained:
[1] = molecular target: Cellular tumor antigen p53 (Homo sapiens) (UniProt P04637); assay: Primary qHTS for small molecule compounds that upregulate eGFP-tagged delta133p53alpha (in N-terminal) cells. (AID 2060322); settings: NCI-H358 eGFP-delta133p53alpha fluorescence, 24 h; activation: active compounds read high; further: nearly all actives have a fitted effect of over 75% in size; further: potency means the concentration at half of the fitted maximal effect; on activation: series mostly up to about 56 µM
Cellular tumor antigen p53 (Homo sapiens), sequence (P04637 whole entry, looked up): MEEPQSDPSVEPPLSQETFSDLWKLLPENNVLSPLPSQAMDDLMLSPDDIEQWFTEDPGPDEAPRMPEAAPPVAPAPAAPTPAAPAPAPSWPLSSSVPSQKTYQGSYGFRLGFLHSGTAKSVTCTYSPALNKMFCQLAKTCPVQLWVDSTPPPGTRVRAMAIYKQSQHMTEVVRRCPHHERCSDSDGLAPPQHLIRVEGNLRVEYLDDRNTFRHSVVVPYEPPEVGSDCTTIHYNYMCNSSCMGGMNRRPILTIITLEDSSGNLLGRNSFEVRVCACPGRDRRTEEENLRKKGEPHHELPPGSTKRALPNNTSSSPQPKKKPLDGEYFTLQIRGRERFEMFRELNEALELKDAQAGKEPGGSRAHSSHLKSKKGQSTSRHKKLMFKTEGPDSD
Summary of the method: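 NCI-H358 cells pre-induced 24 h with 10 ng/ml doxycycline to express N-terminal eGFP-delta133p53alpha, then dosed 24 h at 37C without doxycycline; fixed, Hoechst-stained, GFP intensity by laser scanning cytometry, normalized to DMSO (0%) and 57.5 uM 5-azacytidine (100%).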

[2] = molecular target: Aldehyde dehydrogenase, mitochondrial (Homo sapiens) (UniProt P05091); assay: qHTS for Inhibitors of the Aldehyde Dehydrogenase Family (ALDH2) Primary screen (AID 2061308); further: nearly all actives have a fitted effect of over 55% in size
[3] = molecular target: Retinaldehyde dehydrogenase 3 (Homo sapiens) (UniProt P47895); assay: qHTS for Inhibitors of the Aldehyde Dehydrogenase Family (ALDH1A3) Primary screen (AID 2061315)

## C[C@H]1CC[C@@]2(OC1)O[C@H]1CC3C4CC=C5C[C@H](O)C[C@@H](O[C@@H]6O[C@@H](C)[C@H](O)[C@@H](O)[C@H]6O[C@@H]6O[C@@H](C)[C@H](O)[C@@H](O)[C@H]6O)[C@]5(C)C4CC[C@]3(C)[C@H]1[C@@H]2C (some centres not stated)
[1]
  activation: -13.7%
[2]
  Potency: inactive
[3]
  Potency: inactive

## CC[C@]1(O)CC2CN(CCc3c([nH]c4ccccc34)[C@@](C(=O)OC)(c3cc4c(cc3OC)N(C=O)[C@H]3[C@@](O)(C(=O)OC)[C@H](OC(C)=O)[C@]5(CC)C=CCN6CC[C@]43[C@@H]65)C2)C1 (some centres not stated)
[1]
  activation: -0.333%
[2]
  Potency: inactive
[3]
  Potency: inactive

## C/C(=C\CCC(C)(C)O)CCO[C@@H]1O[C@H](CO[C@@H]2O[C@@H](C)[C@H](O)[C@@H](O)[C@H]2O)[C@@H](O)[C@H](O)[C@H]1O
[1]
  activation: 0%
[2]
  Potency: inactive
[3]
  Potency: inactive

## C/C(=C/CO)CC[C@H]1[C@]2(C)C[C@H](O)CC(C)(C)[C@H]2CC[C@]1(C)O
[1]
  activation: -9.92%
[2]
  Potency: inactive
[3]
  Potency: inactive

## C=C1CC[C@]2(C(=O)O[C@@H]3O[C@H](CO)[C@@H](O)[C@H](O)[C@H]3O)CC[C@]3(C)C(=CCC4[C@@]5(C)C[C@H](O)[C@@H](O[C@@H]6O[C@H](C(=O)O)[C@@H](O)[C@H](O)[C@H]6O)[C@](C)(C=O)C5CC[C@]43C)C2C1 (some centres not stated)
[1]
  activation: -11.6%
[2]
  Potency: inactive
[3]
  Potency: inactive

## O=C(O)CC1CC(c2ccccc2)=NO1 (configuration not stated)
[1]
  activation: 16.3%
[2]
  Potency: inactive
[3]
  Potency: inactive

## Cc1cc(CS(=O)(=O)c2ccccc2)cc(OCc2ccc(CN3CCC[C@H]3CO)cc2)c1
[1]
  activation: -28.2%
[2]
  Potency: inactive
[3]
  Potency: inactive

## C=C1C(OC(C)=O)CCC2(C)CC3(OC)OC(=O)C(C)=C3CC12 (configuration not stated)
[1]
  activation: 17.9%
[2]
  Potency: inactive
[3]
  Potency: inactive

## O=C(OCC1=CC(O)C2C=CO[C@@H](O[C@@H]3O[C@H](CO)[C@@H](O)[C@H](O)[C@H]3O)C12)c1ccccc1 (some centres not stated)
[1]
  activation: -17.6%
[2]
  Potency: inactive
[3]
  Potency: inactive

## COC(=O)[C@@]1(O)C=CC[C@@H]2[C@@]3(C)C[C@@H](c4ccoc4)OC(=O)[C@H]3CC[C@]21C
[1]
  activation: 7.14%
[2]
  Potency: inactive
[3]
  Potency: inactive

## CC(O)C(C)n1ncn(-c2ccc(N3CCN(c4ccc(OCC5COC(Cn6cncn6)(c6ccc(Cl)cc6Cl)O5)cc4)CC3)cc2)c1=O (configuration not stated)
[1]
  activation: -5.67%
[2]
  Potency: inactive
[3]
  Potency: inactive

## CC1=C2C(=O)C=C(CO)[C@@H]2[C@H]2OC(=O)[C@H](C)[C@@H]2[C@@H](O)C1
[1]
  activation: -3.57%
[2]
  Potency: inactive
[3]
  Potency: inactive

## CC1=C2C(=O)C=C(CO[C@@H]3O[C@H](CO)[C@@H](O)[C@H](O)[C@H]3O)[C@@H]2[C@H]2OC(=O)[C@H](C)[C@@H]2CC1
[1]
  activation: -19.6%
[2]
  Potency: inactive
[3]
  Potency: inactive

## CC1=C(C)C(=O)OC(C(C)C2C(O)CC3C4C5OC5C5(O)CC(OC6OC(CO)C(O)C(O)C6O)CC(O)C5(C)C4CCC32C)C1 (configuration not stated)
[1]
  activation: -6.87%
[2]
  Potency: inactive
[3]
  Potency: inactive

## CCC/C=C/C(=O)O[C@H]1CC(C)(C)CC2[C@]13[C@H](O)O[C@@]21CCC2[C@@]4(C)CC[C@H](O[C@@H]5O[C@H](C(=O)O)[C@@H](O)[C@H](O[C@@H]6O[C@H](CO)[C@H](O)[C@H](O)[C@H]6O[C@@H]6O[C@@H](C)[C@H](O)[C@@H](O)[C@H]6O[C@@H]6OC[C@](O)(CO)[C@H]6O)[C@H]5O[C@@H]5O[C@H](CO)[C@H](O)[C@H](O)[C@H]5O)C(C)(C)C4CC[C@@]2(C)[C@]1(C)C[C@H]3OC(C)=O (some centres not stated)
[1]
  activation: -4.58%
[2]
  activity change, negative = inhibition: 3.01% [at 11.2 µM]
[3]
  activity change, negative = inhibition: 13.9% [at 11.2 µM]

## CC1=C2C3OC(=O)C(C)C3(O)CCC2(C)CCC1 (configuration not stated)
[1]
  activation: 2.68%
[2]
  Potency: inactive
[3]
  Potency: inactive

## COc1ccc2c3ccnc4ccc(=O)n(c2c1)c43
[1]
  activation: 17%
[2]
  Potency: inactive
[3]
  Potency: inactive

## CCN1C(C)(C)CC(Oc2ccc(C(=O)Nc3ccc(NC(=O)Nc4cc(C(C)(C)C)on4)cc3)nc2)CC1(C)C
[1]
  Potency: 21.3 µM (active)
[2]
  Potency: inactive
[3]
  Potency: inactive

## C=C1[C@@H]2[C@H]3OC(=O)C(=C)[C@@H]3CC[C@@](C)(O)[C@@H]2C[C@@H]1O[C@@H]1O[C@H](CO)[C@@H](O)[C@H](O)[C@H]1O
[1]
  activation: 15.2%
[2]
  Potency: inactive
[3]
  Potency: inactive

## CCc1cccc(CC)c1-n1c(C=C(C)C)c(C(=O)N2CCNCC2)cc(-c2nc(-c3ccc(C(F)(F)F)cc3)cs2)c1=O
[1]
  activation: 26.3%
[2]
  Potency: inactive
[3]
  Potency: inactive

## CCC(C)C1NC(=O)C2CCCN2C(=O)C(CC(O)CO)OC(=O)CCNC(=O)C(C)N(C)C(=O)C(C(C)C)N(C)C1=O (configuration not stated) (cyclo([X10]PI[NMeV][NMeA][βAla]); configuration not given here)
[1]
  activation: -16%
[2]
  Potency: inactive
[3]
  Potency: inactive

## C[C@@H]1O[C@@H](OC[C@H]2O[C@@H](OCc3ccccc3)[C@H](O)[C@@H](O)[C@@H]2O)[C@H](O)[C@H](O)[C@H]1O
[1]
  activation: 15.3%
[2]
  Potency: inactive
[3]
  Potency: inactive

## Cc1onc(-c2c(F)cccc2Cl)c1C(=O)N[C@@H]1C(=O)N2[C@@H]1SC(C)(C)[C@@H]2C(=O)O
[1]
  activation: -1.67%
[2]
  Potency: inactive
[3]
  Potency: inactive

## O=C(/C=C\c1ccc(O)cc1)N[C@@H](Cc1ccc(O)cc1)C(=O)O
[1]
  activation: 17.9%
[2]
  Potency: inactive
[3]
  Potency: inactive

## CC(C)c1ccc(CC(=O)N2CCC[C@@H](c3cccc(OC(C)(C)C(=O)O)c3)C2)cc1
[1]
  activation: 7%
[2]
  Potency: inactive
[3]
  Potency: inactive

## NC(=O)C(O[C@@H]1O[C@H](CO[C@@H]2O[C@H](CO)[C@@H](O)[C@H](O)[C@H]2O)[C@@H](O)[C@H](O)[C@H]1O)c1ccccc1 (some centres not stated)
[1]
  activation: -6.11%
[2]
  Potency: inactive
[3]
  Potency: inactive

## C[C@@H]1O[C@@H](O[C@H]2[C@H](OC(=O)[C@]34CCC(C)(C)C[C@H]3C3=CCC5[C@@]6(C)C[C@H](O)[C@H](O[C@@H]7O[C@H](CO)[C@@H](O)[C@H](O)[C@H]7O)[C@@](C)(CO)C6[C@H](O)C[C@@]5(C)[C@]3(C)C[C@H]4O)OC[C@H](O)[C@@H]2O)[C@H](O)[C@H](O)[C@H]1O[C@@H]1OC[C@@H](O)[C@H](O[C@H]2OC[C@](O)(CO)[C@H]2O)[C@H]1O (some centres not stated)
[1]
  activation: 27.7%
[2]
  activity change, negative = inhibition: 5.31% [at 11.2 µM]
[3]
  activity change, negative = inhibition: -7.49% [at 11.2 µM]

## C=C(C)C(O)COc1ccc(CC(=O)O)cc1 (configuration not stated)
[1]
  activation: 8.93%
[2]
  Potency: inactive
[3]
  Potency: inactive

## COc1cc(C(C)=O)ccc1O[C@@H]1O[C@H](CO[C@@H]2O[C@@H](C)[C@H](O)[C@@H](O)[C@H]2O)[C@@H](O)[C@H](O)[C@H]1O
[1]
  activation: -13%
[2]
  Potency: inactive
[3]
  Potency: inactive

## O=C(O)[C@H]1CCCC[C@H]1C(=O)N1CCc2ccccc2[C@H]1CN1C(=O)c2ccccc2C1=O
[1]
  activation: -3%
[2]
  Potency: inactive
[3]
  Potency: inactive

## CCC(=O)O[C@H]1C(C)(C)[C@H]([C@@H](O)C(=O)OC)[C@]2(C)C(=O)[C@@]1(O)[C@H]1O[C@]13C1CC(=O)O[C@@H](c4ccoc4)[C@]1(C)CCC32 (some centres not stated)
[1]
  activation: -20.6%
[2]
  Potency: inactive
[3]
  Potency: inactive

## COc1ccccc1CC(C(=O)O)N(C)C(=O)c1ccccc1 (configuration not stated)
[1]
  activation: -8.04%
[2]
  Potency: inactive
[3]
  Potency: inactive

## C/C=C/[C@@H]1C=C[C@@H]2C[C@H](C)CC[C@H]2[C@]1(C)/C(O)=C1/C(=O)[C@@H](CO)N(C)C1=O
[1]
  activation: 6.87%
[2]
  Potency: inactive
[3]
  Potency: inactive

## Cc1c(CN2CCN(C(=O)C(C)O)CC2)sc2c(N3CCOCC3)nc(-c3cnc(N)nc3)nc12 (configuration not stated)
[1]
  Potency: 12 µM (active)
[2]
  Potency: inactive
[3]
  Potency: inactive

## COc1c2ccoc2nc2c(OC)c(O[C@@H]3O[C@@H](C)[C@H](O)[C@@H](O[C@@H]4O[C@H](CO)[C@@H](O)[C@H](O)[C@H]4O)[C@H]3OC(C)=O)ccc12
[1]
  activation: 27.7%
[2]
  Potency: inactive
[3]
  Potency: inactive

## CC(=O)O[C@@H]1[C@@H](O)[C@H](O[C@@H]2[C@@H](O)[C@@H](O)[C@H](O[C@H]3[C@H](O[C@H]4[C@H](O[C@H]5CC[C@@]6(C)C(CC[C@]7(C)C6CC=C6[C@@H]8CC(C)(C)CC[C@]8(C(=O)O)CC[C@]67C)[C@]5(C)CO)O[C@H](CO)[C@@H](O)[C@@H]4O)OC[C@@H](O)[C@@H]3O)O[C@H]2C)OC[C@H]1O (some centres not stated)
[1]
  activation: -3.05%
[2]
  Potency: inactive
[3]
  Potency: inactive

## C=CC(C)(O)C1CC2C3(C)CCCC(C)(C)C3C(O)C(O)C2(C)O1 (configuration not stated)
[1]
  activation: -9.82%
[2]
  Potency: inactive
[3]
  Potency: inactive

## CC1(C)CCCC2(C)C3=C(C(=O)OC3O)C(O)CC12 (configuration not stated)
[1]
  activation: 9.92%
[2]
  Potency: inactive
[3]
  Potency: inactive

## O=C(O)c1cccc(CN2C(=O)/C(=C(\c3ccccc3)c3ccc(Cl)cc3)c3ccccc32)c1
[1]
  activation: -4.46%
[2]
  Potency: inactive
[3]
  Potency: inactive

## CCCCCc1ccc(/C=C/C(=O)Nc2cc(Cl)ccc2C(=O)O)cc1
[1]
  activation: -1%
[2]
  Potency: inactive
[3]
  Potency: inactive

## Cc1cccc(C)c1-n1c(=O)c2cnc(Nc3ccc(N4CCN(C)CC4)cc3)nc2n2c3ccccc3nc12
[1]
  Potency: 30.1 µM (active)
[2]
  Potency: inactive
[3]
  Potency: inactive

## COc1c(-c2ccc(O)cc2)cc(OC)c2c1oc1cc(O)c(OC3OC(CO)C(O)C3O)cc12 (configuration not stated)
[1]
  activation: 1.79%
[2]
  Potency: inactive
[3]
  Potency: inactive

## C=C(C=O)[C@]1(O)C[C@@]2(C)C(=CC1=O)C=C[C@H](OC(=O)/C=C/C=C/[C@H](C)CC)[C@@H]2C
[1]
  Potency: 4.65 µM (active)
[2]
  Potency: inactive
[3]
  Potency: inactive

## C/C1=C\[C@@H](C)C[C@@H](C)[C@@H](Cc2cnco2)OC(=O)/C(C)=C/[C@@H](C)C[C@@H](C)[C@@H](Cc2cnco2)OC1=O
[1]
  activation: 0%
[2]
  Potency: inactive
[3]
  Potency: inactive
